“And” between values parts separate entries of the source, which are not always exact repeats. Identical values can stand only once. Records with an inconclusive call do not appear. Entries that show only a call come without a potency. The source made the active and inactive calls. Unless noted, calls follow the shape of the dose curve; as a rule, active = well fitted curve in the direction sought with a large enough effect in the repeat runs; inconclusive = weak or mixed curves; inactive = no such curve, though single readings can be large; an effect the other way counts as inactive or inconclusive.
How the values were obtained:
[1] = qHTS assay to identify small molecule agonists of the peroxisome proliferator-activated receptor delta (PPARd) signaling pathway - cell viability counter screen (AID 743211); also: nearly all actives have a fitted effect of over 55% in size; also: potency is read from the fitted curve at half-maximal effect
Summary of the method: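 Viability was measured as CellTiter-Glo luminescence (30 min, room temperature) in the same wells as the beta-lactamase readout. GeneBLAzer PPARd UAS-bla HEK293H cells received compound after 5 h plating and were incubated 17 h at 37 C.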

[2] = biological target: Peroxisome proliferator-activated receptor delta (Homo sapiens) (UniProt Q03181); experiment: qHTS assay to identify small molecule agonists of the peroxisome proliferator-activated receptor delta (PPARd) signaling pathway (AID 743212; calls by dose curve)
Sequence of Peroxisome proliferator-activated receptor delta (Homo sapiens) (Q03181 whole entry, looked up): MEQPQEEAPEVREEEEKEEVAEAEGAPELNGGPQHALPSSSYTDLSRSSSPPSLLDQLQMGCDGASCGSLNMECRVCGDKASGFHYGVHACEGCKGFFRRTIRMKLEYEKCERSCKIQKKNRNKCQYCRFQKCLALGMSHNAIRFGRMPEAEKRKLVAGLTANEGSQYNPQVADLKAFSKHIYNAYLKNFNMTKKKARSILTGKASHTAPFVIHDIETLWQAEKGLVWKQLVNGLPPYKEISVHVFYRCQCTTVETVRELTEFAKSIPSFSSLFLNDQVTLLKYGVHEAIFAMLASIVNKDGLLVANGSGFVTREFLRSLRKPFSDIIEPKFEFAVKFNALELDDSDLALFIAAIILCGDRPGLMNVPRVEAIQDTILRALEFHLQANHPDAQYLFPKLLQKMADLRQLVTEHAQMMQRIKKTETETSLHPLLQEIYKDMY
Summary of the method: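 GeneBLAzer PPARd UAS-bla HEK293H cells (beta-lactamase reporter under UAS control), plated and rested 5 h at 37 C, then exposed to compounds in DMSO at 37 C; LiveBLAzer B/G FRET substrate added, 2 h room temperature, fluorescence read.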

[3] = biological target: Peroxisome proliferator-activated receptor delta (Homo sapiens) (UniProt Q03181); experiment: qHTS assay to identify small molecule antagonists of the peroxisome proliferator-activated receptor delta (PPARd) signaling pathway (AID 743215; active = well fitted inhibition curve with a large enough effect in the signal ratio in the repeat runs, not every such curve was filed as active; the % refers to the signal ratio;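 also: cells stimulated with agonist L165041 at 300 nM final during compound exposure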; also: potency is read from the fitted curve at half-maximal effect)
Summary of the method: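 With L165041 present at 300 nM final, compounds were incubated 17 h at 37 C on PPARd UAS-bla HEK293H cells. A FRET-based beta-lactamase substrate was then applied for 2 h at room temperature and fluorescence intensity recorded.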

[4] = qHTS assay to identify small molecule antagonists of the farnesoid-X-receptor (FXR) signaling pathway - cell viability counter screen (AID 743221; active = well fitted cell-killing curve with a large enough effect in the repeat runs, not every such curve was filed as active; also: nearly all actives have a fitted effect of over 50% in size; also: potency is read from the fitted curve at half-maximal effect)
Summary of the method: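 Cytotoxicity counter screen run in the FXR-bla reporter wells: HEK 293T cells exposed to compound with 50 uM (final) chenodeoxycholic acid for 16 h, 37 C, then viability measured by CellTiter-Glo luminescence after 30 min, room temperature.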

[5] = qHTS assay to identify small molecule agonists of the vitamin D receptor (VDR) signaling pathway - cell viability counter screen (AID 743224); also: nearly all actives have a fitted effect of over 50% in size; also: potency is read from the fitted curve at half-maximal effect
Summary of the method: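 Here cell health was gauged by luminescent ATP detection (CellTiter-Glo, 30 min RT) in VDR-bla cells that had been incubated with test compounds for 16 h at 37C and 5% CO2.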

[6] = qHTS assay to identify small molecule antagonists of the vitamin D receptor (VDR) signaling pathway - cell viability counter screen (AID 743225); also: nearly all actives have a fitted effect of over 50% in size; also: potency is read from the fitted curve at half-maximal effect
Summary of the method: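 Cytotoxicity counter screen read by CellTiter-Glo luminescence (30 min, room temperature) in the same wells as the VDR-bla antagonist readout. HEK 293T VDR-UAS-bla cells had 16 h at 37C with compound and 3 nM (final) 1-alpha,25-dihydroxyvitamin D3, then 2 h with FRET substrate.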

[7] = qHTS assay to identify small molecule agonists of the NFkB signaling pathway - cell viability counter screen (AID 1159515; calls by dose curve; also: nearly all actives have a fitted effect of over 55% in size; also: potency is read from the fitted curve at half-maximal effect)
Summary of the method: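 5 hr compound treatment of NFkB-bla ME-180 cells (2,000/well, seeded overnight beforehand), followed by reporter substrate for 1.5 hr. CellTiter-Glo added afterward; luminescence after 30 min RT.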

[8] = qHTS assay to identify small molecule agonists of the endoplasmic reticulum stress response signaling pathway - cell viability counter screen (AID 1159517; calls by dose curve; also: nearly all actives have a fitted effect of over 50% in size; also: potency is read from the fitted curve at half-maximal effect)
Summary of the method: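 Luminescence readout: CellTiter-Glo, 30 min RT, same wells as the ESRE-bla reporter read. HeLa ESRE-bla, 1,500 cells/well, o/n 37 C; cpd 5 hr 37 C/5% CO2.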

[9] = qHTS assay to identify small molecule antagonists of the retinoid-related orphan receptor gamma (ROR-gamma) signaling pathway - cell viability counter screen (AID 1159520); also: nearly all actives have a fitted effect of over 50% in size; also: potency is read from the fitted curve at half-maximal effect
Summary of the method: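 Tet-on ROR gamma CHO cells (1,000/well) were plated 4 hr, given compounds in DMSO for 2 hr at 37 C, then induced with 1 uM final doxycycline for 16 hr. Viability was read as ATP by CellTiter-Glo luminescence after 30 min.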

[10] = qHTS assay to identify small molecule agonists of the AP-1 signaling pathway - cell viability counter screen (AID 1159525; calls by dose curve; also: nearly all actives have a fitted effect of over 55% in size; also: potency is read from the fitted curve at half-maximal effect)
Summary of the method: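 ME-180 AP-1-bla, 2500 cells/well, Opti-MEM + 0.5% dialyzed FBS; overnight 37 °C; cpd 15-pt titration, 5 h 37 °C; CellTiter-Glo 30 min RT; luminescence read; normalised to TOAB and DMSO controls.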

[11] = biological target: Bile acid receptor (Homo sapiens) (UniProt Q96RI1); experiment: qHTS assay to identify small molecule antagonists of the farnesoid-X-receptor (FXR) signaling pathway (AID 743217; active = well fitted inhibition curve with a large enough effect in the signal ratio in the repeat runs, not every such curve was filed as active; the % refers to the signal ratio)
Sequence of Bile acid receptor (Homo sapiens) (Q96RI1 whole entry, looked up): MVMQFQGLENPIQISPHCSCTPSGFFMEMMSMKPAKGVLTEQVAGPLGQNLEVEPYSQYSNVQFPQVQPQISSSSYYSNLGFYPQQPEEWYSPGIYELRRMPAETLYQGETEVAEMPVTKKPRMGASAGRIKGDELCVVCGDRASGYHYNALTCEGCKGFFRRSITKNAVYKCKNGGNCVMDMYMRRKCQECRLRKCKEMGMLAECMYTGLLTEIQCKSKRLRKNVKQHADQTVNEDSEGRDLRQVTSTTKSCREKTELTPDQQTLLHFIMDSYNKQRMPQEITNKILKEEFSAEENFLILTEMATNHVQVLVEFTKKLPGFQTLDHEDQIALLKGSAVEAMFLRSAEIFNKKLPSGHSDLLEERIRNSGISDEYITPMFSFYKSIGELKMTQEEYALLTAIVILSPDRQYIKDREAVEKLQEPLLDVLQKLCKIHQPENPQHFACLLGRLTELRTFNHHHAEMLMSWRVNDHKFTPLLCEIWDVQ
Summary of the method: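 In this cell-based antagonist screen, inhibition of CDCA-driven (50 uM final) UAS-beta-lactamase expression in HEK 293T cells was measured by FRET fluorescence following 16 h compound exposure at 37 °C.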

[12] = biological target: Bile acid receptor (Homo sapiens) (UniProt Q96RI1); experiment: qHTS assay to identify small molecule agonists of the farnesoid-X-receptor (FXR) signaling pathway (AID 743220; active = well fitted activation curve with a large enough effect in the signal ratio in the repeat runs, not every such curve was filed as active; the % refers to the signal ratio)
Summary of the method: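 Beta-lactamase reporter under UAS control in GeneBLAzer FXR HEK 293T cells (5000/well) measured with LiveBLAzer FRET substrate after 2 h at room temperature. Compound exposure lasted 16 h at 37C.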

[13] = biological target: Vitamin D3 receptor (Homo sapiens) (UniProt P11473); experiment: qHTS assay to identify small molecule agonists of the vitamin D receptor (VDR) signaling pathway (AID 743222; calls by dose curve)
Sequence of Vitamin D3 receptor (Homo sapiens) (P11473 whole entry, looked up): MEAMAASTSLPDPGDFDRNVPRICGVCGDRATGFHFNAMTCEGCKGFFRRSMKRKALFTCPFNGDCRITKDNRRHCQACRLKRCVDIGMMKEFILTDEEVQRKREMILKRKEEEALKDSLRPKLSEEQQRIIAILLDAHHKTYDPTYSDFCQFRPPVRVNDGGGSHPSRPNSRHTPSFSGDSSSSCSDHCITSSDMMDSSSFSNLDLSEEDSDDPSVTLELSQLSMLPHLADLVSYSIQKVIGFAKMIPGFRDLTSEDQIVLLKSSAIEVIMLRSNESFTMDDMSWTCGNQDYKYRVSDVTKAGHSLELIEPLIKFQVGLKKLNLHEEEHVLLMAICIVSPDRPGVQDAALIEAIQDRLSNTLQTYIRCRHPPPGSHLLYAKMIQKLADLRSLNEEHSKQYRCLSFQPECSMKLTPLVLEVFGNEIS
Summary of the method: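 VDR-bla cells were seeded, left 4 h, treated with compounds in DMSO for 16 h, incubated 2 h at RT with B/G FRET substrate, and read for fluorescence.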

[14] = biological target: Nuclear receptor ROR-gamma (Homo sapiens) (UniProt P51449); experiment: qHTS assay to identify small molecule antagonists of the retinoid-related orphan receptor gamma (ROR-gamma) signaling pathway (AID 1159521)
Summary of the method: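 Antagonist read-out: drop in luminescence (ONE-Glo) from an RORE-LUC reporter in CHO cells with doxycycline-inducible ROR-gamma; 2 hr compound pretreatment, 1 uM doxycycline, 16 hr incubation at 37 C.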

[15] = qHTS assay to identify small molecule agonists of the AP-1 signaling pathway (AID 1159526; calls by dose curve)
[16] = qHTS assay to identify small molecule antagonists of the peroxisome proliferator-activated receptor delta (PPARd) signaling pathway - cell viability counter screen (AID 743213); also: nearly all actives have a fitted effect of over 50% in size; also: potency is read from the fitted curve at half-maximal effect
Summary of the method: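 HEK293H cells with the PPARd UAS-bla reporter, co-treated 17 h at 37 C with compounds and L165041 (300 nM final), were lysed with CellTiter-Glo. Luminescence indicated viable cell content.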

[17] = qHTS assay to identify small molecule agonists of the farnesoid-X-receptor (FXR) signaling pathway - cell viability counter screen (AID 743218); also: nearly all actives have a fitted effect of over 45% in size; also: potency is read from the fitted curve at half-maximal effect
Summary of the method: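 After 16 h at 37 C with test compounds, FXR-bla HEK 293T cells were given LiveBLAzer B/G substrate for 2 h at RT and then CellTiter-Glo; luminescence was taken after 30 min.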

[18] = biological target: Vitamin D3 receptor (Homo sapiens) (UniProt P11473); experiment: qHTS assay to identify small molecule antagonists of the vitamin D receptor (VDR) signaling pathway (AID 743223; active = well fitted inhibition curve with a large enough effect in the signal ratio in the repeat runs, not every such curve was filed as active; the % refers to the signal ratio; also: potency is read from the fitted curve at half-maximal effect)
Summary of the method: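 Antagonist mode: compound added to VDR-bla cells alongside agonist 1alpha,25-dihydroxyvitamin D3 (3 nM final), incubation 16 h at 37C. Read-out is LiveBLAzer FRET fluorescence, 2 h at room temperature.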

SMILES | Potency [1] | Potency [2] | Potency [3] | Potency [4] | Potency [5] | Potency [6] | Potency [7] | Potency [8] | Potency [9] | Potency [10] | Potency [11] | Potency [12] | Potency [13] | Potency [14] | Potency [15] | Potency [16] | Potency [17] | Potency [18]
Cc1cccc(N(C)C(=S)Oc2ccc3c(c2)C2CCC3C2)c1 (stereo not drawn) | inactive | inactive | inactive | inactive | inactive | inactive | inactive | inactive | inactive | inactive |  |  |  |  |  |  |  | 
Fc1ccc([C@@H]2CCNC[C@H]2COc2ccc3c(c2)OCO3)cc1 | 13.3 µM (active) | inactive |  |  |  |  | inactive | inactive | inactive | inactive | inactive | inactive |  |  |  |  |  | 
C[C@@H]1C[C@H]2[C@@H]3CCC4=CC(=O)C=C[C@]4(C)[C@@]3(Cl)[C@@H](O)C[C@]2(C)[C@@]1(OC(=O)c1ccco1)C(=O)CCl |  |  | inactive | inactive |  |  | inactive | inactive |  | inactive |  |  | inactive | 11.9 µM (active) | inactive |  |  | 
Cc1c(C)c2c(c(C)c1O)CCC(C)(COc1ccc(CC3SC(=O)NC3=O)cc1)O2 (stereo not drawn) |  |  |  | inactive | inactive | inactive | inactive | inactive | inactive | inactive | inactive |  |  |  | inactive | inactive | inactive | inactive
O=C(c1ccc(F)cc1)C1CCN(CCn2c(=O)[nH]c3ccccc3c2=O)CC1 |  | inactive | inactive | inactive |  |  | inactive | inactive | inactive | inactive |  |  |  |  | inactive | inactive | inactive | 
O=C1Cc2cc(CCN3CCN(c4nsc5ccccc45)CC3)c(Cl)cc2N1 | 29.8 µM (active) |  |  |  |  | 23.9 µM (active) | 23.9 µM (active) | inactive | inactive |  |  |  |  |  |  | 26.6 µM (active) |  | 
CCCCCCCCCCn1cc[n+](CCCCCCCCCC)c1C | 7.77 µM (active) |  |  | 34.7 µM (active) | 15.5 µM (active) | 6.93 µM (active) | 55 µM (active) | 34.7 µM (active) | 19.4 µM (active) | 39 µM (active) |  |  |  |  |  | 13.8 µM (active) | 39 µM (active) | 19.5 µM (active)
Fc1ccc(C(c2ccc(F)cc2)N2CCN(C/C=C/c3ccccc3)CC2)cc1 |  |  |  |  | 29.8 µM (active) |  | inactive | inactive |  | inactive |  | inactive |  | 23.7 µM (active) | inactive |  | inactive | 
CC(=O)S[C@@H]1CC2=CC(=O)CC[C@]2(C)[C@H]2CC[C@@]3(C)[C@@H](CC[C@@]34CCC(=O)O4)[C@H]12 | inactive |  |  |  | inactive |  | inactive | inactive | inactive | inactive |  |  |  |  | inactive | inactive | inactive | 
CC(C)(C)CC(C)(C)c1ccc(OCCOCC[N+](C)(C)Cc2ccccc2)cc1 | 21.9 µM (active) and 21.1 µM (active) |  |  | 43.6 µM (active) and 26.6 µM (active) | 38.9 µM (active) and 26.6 µM (active) |  | 24.5 µM (active) | 21.9 µM (active) | 54.4 µM (active) | 24.5 µM (active) | inactive | inactive |  |  |  | 17.4 µM (active) | 48.9 µM (active) | 
CN1CCC(Nc2ncc3ncnc(Nc4ccc(F)c(Cl)c4)c3n2)CC1 | 23.7 µM (active) |  |  | 29.8 µM (active) |  | 21.3 µM (active) | inactive | inactive | inactive | inactive |  |  |  |  |  | 5.96 µM (active) | 11.9 µM (active) | 
Cc1onc(-c2c(Cl)cccc2Cl)c1C(=O)N[C@@H]1C(=O)N2[C@@H]1SC(C)(C)[C@@H]2C(=O)O | inactive |  |  | inactive | inactive | inactive | inactive | inactive | inactive | inactive |  |  | inactive |  |  | inactive | inactive | 
OC1(c2ccc(Cl)c(C(F)(F)F)c2)CCN(CCCC(c2ccc(F)cc2)c2ccc(F)cc2)CC1 | 4.73 µM (active) |  | 26.6 µM (active) | 26.6 µM (active) |  | 10.7 µM (active) | 12 µM (active) | 8.49 µM (active) | 9.44 µM (active) | 9.52 µM (active) |  |  |  |  |  | 11.9 µM (active) | 9.44 µM (active) | 
O=[N+]([O-])c1cc([N+](=O)[O-])c2ccc(S(=O)(=O)O)cc2c1O | inactive |  |  | inactive | inactive | inactive | inactive | inactive | inactive | inactive |  |  |  |  |  | inactive | inactive | 
